Molecules are shown by their SMILES. The campaign covered roughly 1,400 compounds. About 55 (4%) were called active. The list is a sample of the results. Entries with a potency or affinity are not part of this list. A number with no mark means an inactive call. No rule for the calls is given here.

This experiment can be described thus: A549 cell toxicity, dose response, cytotoxicity control, plate reader, cherry-pick samples (AID 687028).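 Also: cells incubated with compound for three days before reading.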 Particulars: series mostly up to 19.5 µM; activity change, negative = toxicity: at the top concentration.
For the compound `Cc1ccc(NC(=O)C(=O)NCC2CCCN2S(=O)(=O)c2cccs2)cc1` (configuration not stated), the “activity change, negative = toxicity” value is 1.62%. `N#C[C@@H]1[C@H](c2ccc(C#Cc3ccccc3F)cc2)[C@@H](CO)N1C(=O)C1CC1`: the “activity change, negative = toxicity” value was 1.1%. The same measure for `COc1ccc(C(C)(NC(C)=O)c2nc(-c3cccc(F)c3)cs2)cc1` (configuration not stated): 3.2%. As for `ClCCCc1cn(C[C@H]2CC[C@@H]([C@@H]3CC[C@H](Cn4cc(CCCCl)nn4)O3)O2)nn1`, the “activity change, negative = toxicity” value is 7.49%. The same measure for `C[C@H]1CN([C@@H](C)CO)C(=O)c2cccc(NS(=O)(=O)c3ccccc3)c2O[C@@H]1CN(C)Cc1ccc(Cl)c(Cl)c1`: -3.38%; for `Cc1c(C(=O)OC(C)C)sc(N)c1C(=O)OC(C)C`: 1.5%; for `O=C(NCCNC(=O)c1cc(F)cc(F)c1)c1cc(F)cc(F)c1`: -3.56%.

In the case of `O=C(NCc1ccccc1)C(c1ccncc1)n1c(=O)c(-c2ccccc2)nc2ccccc21` (configuration not stated), the “activity change, negative = toxicity” value is 4.91%.

`CCCc1nc2ccccc2n1C(C)C(=O)NC(C)(C)C` (configuration not stated): the “activity change, negative = toxicity” value was 3.89%. The same measure for `COc1ccc2c3c([nH]c2c1)[C@@H](CO)N(C(=O)C1CCOCC1)CC31CN(C)C1`: -1.01%; for `CN(C)C(=O)c1cccc(-c2ccc3c(c2)[C@@H]2[C@@H](CCN2C(=O)Cc2ccncc2)[C@@H](CO)N3)c1`: 6.17%. The same measure for `COc1ccc(C)cc1NC(=O)C1CCN(S(=O)(=O)c2cccc3cccnc23)CC1`: 7.52%.

As to `COc1ccc(CC(=O)Nc2ccc(C)c(S(=O)(=O)N3CCCCCC3)c2)cc1`, the “activity change, negative = toxicity” value is -1.27%.

With `O=c1c2cc(Br)ccc2[nH]c(=S)n1Cc1ccccn1`, the “activity change, negative = toxicity” value was -1.61%.

As for `CCc1c(C(=O)Nc2cc(C(=O)OC)ccc2C)csc1C`, the “activity change, negative = toxicity” value is 4.93%. For `CC(C)(C)c1ccc(C(=O)Nc2ccc3c(c2)C(=O)NC3=O)cc1`, the “activity change, negative = toxicity” value was 12.8%. The value for `CC(=O)Nc1cccc(OCCCNC(=O)c2ccc(C(C)(C)C)cc2)c1` was -4.38%.

For `CN(C)CC(=O)Nc1ccc2c(c1)[C@@H]1C[C@@H](CC(=O)NC3CCCCC3)O[C@H](CO)[C@@H]1O2`, the “activity change, negative = toxicity” value was -0.282%.

With `CC(Oc1ccccc1Cl)C(=O)N1CCOCC1` (configuration not stated), the “activity change, negative = toxicity” value is 1.54%. The same measure for `COc1cccc(NC(=O)COc2cccc3c2CCNC3=O)c1`: 2.81%; for `Cc1ccc(NC(=O)C2CCN(S(C)(=O)=O)CC2)cc1Cl`: 0.073%. Take `Cc1ccc(C)c(NS(=O)(=O)c2cc(C(=O)NCc3ccncc3)ccc2C)c1`: the “activity change, negative = toxicity” value was 4.78%. The same measure for `COc1ccc(NC(=O)N2C[C@@H](O)COC[C@@H]3O[C@H](CC(=O)NC4Cc5ccccc5C4)CC[C@H]32)cc1`: 0.889%; for `O=C(NCCN1CCC(n2c(=O)[nH]c3ccccc32)CC1)c1ccccc1`: 3.87%.

Consider `CCOC(=O)[C@]12CCCC=C1N(Cc1ccccc1)C(=O)[C@H](CC(=O)NCc1cccs1)C2`, for which the “activity change, negative = toxicity” value was 5.87%. The same measure for `COC(=O)[C@]12CCCCC=C1N(Cc1cccc3ccccc13)C(=O)[C@H](CC(=O)NCCC(C)C)C2`: 3.24%; for `CCOC(=O)[C@]12CCC=C1N(Cc1cccc3ccccc13)C(=O)[C@H](CC(=O)N1CCCC1)C2`: 4.62%; for `CCCCNC(=O)C[C@@H]1C[C@@]2(C(=O)OC)CCCCC=C2N(CCC2=CCCCC2)C1=O`: -3.84%. The same measure for `O=C(c1ccc(F)cc1)N1CCC(C(=O)N2CCCc3ccccc32)CC1`: 1.63%. The value for `COc1ccccc1CN1[C@H](CO)[C@@H](c2ccccc2)C12CN(C(=O)c1ccccn1)C2` was -3.67%; that for `CC1CCN(CCOc2ccc(OCc3ccccc3)cc2)CC1` was 5.09%; that for `CCc1cccc(OCCN2CCCC2)c1` was 6.55%. `CC(OC(=O)c1ccc2c(=O)n3c(nc2c1)CCC3)C(=O)NC1CCCCC1C` (configuration not stated): the “activity change, negative = toxicity” value was 0.101%.

Consider `C[C@@H]1CCCCO[C@@H](CN(C)C(=O)Nc2ccc(C(F)(F)F)cc2)[C@H](C)CN([C@H](C)CO)C(=O)c2cc(NC(=O)Cc3ccccc3)ccc2O1`, for which the “activity change, negative = toxicity” value was -4.73%. The same measure for `C[C@@H]1CN([C@H](C)CO)C(=O)c2cc(NC(=O)Nc3ccc(C(F)(F)F)cc3)ccc2O[C@@H](C)CCCCO[C@@H]1CN(C)C(=O)Cc1ccccc1`: 3.37%; for `C[C@@H]1CCCCO[C@H](CN(C)Cc2ccc(C(F)(F)F)cc2)[C@H](C)CN([C@@H](C)CO)C(=O)c2cc(NC(=O)c3ccccc3)ccc2O1`: -31.1%; for `C[C@H](CO)N1C[C@H](C)[C@H](CN(C)C(=O)Nc2ccc(F)cc2)OCCCC[C@H](C)Oc2ccc(NC(=O)c3ccccc3)cc2C1=O`: -6.69%. For the compound `Cc1nc2ccccc2n1C(c1cccnc1)c1nc2ccccc2[nH]1` (configuration not stated), the “activity change, negative = toxicity” value was 3.62%.

Take `O=C1c2ccccc2C(=O)N1CC(=O)N1c2ccccc2Sc2ccc(C(F)(F)F)cc21`: the “activity change, negative = toxicity” value is 4.42%. For `COc1ccccc1NCC(=O)N/N=C(\C)c1ccc(Br)s1`, the “activity change, negative = toxicity” value was 3.35%. Consider `O=C(NCCCCNC(=O)c1cccnc1Cl)c1cccnc1Cl`, for which the “activity change, negative = toxicity” value is 1.96%. Take `Cc1ccc(CNCc2cc(Cl)ccc2O)cc1`: the “activity change, negative = toxicity” value is -0.534%. The value for `Oc1ccc(Cl)cc1CNCc1ccc(F)cc1` was 0.475%; that for `O=C(NC1CC1)c1cccc(NC(=O)c2cc(S(=O)(=O)N3CCOCC3)ccc2Cl)c1` was 5.28%; that for `O=C(C[C@@H]1CC[C@H]2[C@@H](COC[C@H](O)CN2C(=O)c2ccccc2F)O1)NCc1ccccc1` was 4.14%. As to `COc1cccc(C(=O)N2CCOCC2)c1`, the “activity change, negative = toxicity” value is 3.69%. The value for `CCC(=O)Nc1nnc(/C=C/c2ccc(OC)cc2)s1` was 3.82%. For the compound `C[C@@H]1CCCCO[C@H](CN(C)C(=O)NC2CCCCC2)[C@@H](C)CN([C@H](C)CO)C(=O)c2cc(NC(=O)CCCCCC(=O)Nc3ccccc3N)ccc2O1`, the “activity change, negative = toxicity” value is -0.471% [at 21 µM]. The value for `Clc1cc(Br)ccc1OCCOCCN1CCCC1` was 3.02%; that for `Clc1cc(Br)ccc1OCCCn1ccnc1` was -3.3%; that for `COc1ccc(C(=O)NCCNc2nc3c(C)cccc3cc2C#N)cc1OC` was -1.18%. The value for `Cn1c(N)c(C(=O)N2CCN(c3ccccc3)CC2)c(=O)n(C)c1=O` was 0.876%; that for `CN1c2ccc(Br)cc2[C@@H]2[C@@H](CCN2C(=O)C2CCCC2)[C@H]1CO` was 13.6%; that for `CN1c2ccc(Br)cc2[C@H]2[C@H](CCN2C(=O)C2CCC2)[C@H]1CO` was -2.31% [at 21 µM].

`COc1cccc(C2(c3cccc(OC)c3)CC2C(=O)Nc2ccc(F)cc2)c1` (configuration not stated): the “activity change, negative = toxicity” value was 1.49%. The value for `CN1C(C)(C)c2ccccc2OS1(=O)=O` was 2.21%. The same measure for `O=C(CN1CCN(S(=O)(=O)c2ccccc2F)CC1)NC1CCCC1`: 1.27%; for `COc1ccc(S(=O)(=O)N2CCC(C(=O)NCCC(=O)NCc3ccccn3)CC2)cc1`: 5.8%. The value for `O=C(NCc1ccccc1)[C@H]1CCCN1C(=O)[C@H]1CCCN1C(=O)c1ccc(Cl)cc1` was 2.99%; that for `COc1ccc(C2=Nn3c(nnc3-c3ccccc3Cl)SC2)cc1OCC1CC1` was -2.82%; that for `Cc1ccc(S(=O)(=O)Cc2ccccc2Cl)cc1` was -2.25%.

For the compound `CC(NC(=O)CN1CCN(c2cccc(Cl)c2)CC1)c1ccccc1` (configuration not stated), the “activity change, negative = toxicity” value is 2.41%. On to `CC(C)(C)c1ccc(C(=O)OCC(=O)Nc2sc3c(c2C#N)CCC3)cc1`, for which the “activity change, negative = toxicity” value is 8.14%. Take `COc1ccc(-c2nc(NCCCN(C)C)c3ccccc3n2)cc1`: the “activity change, negative = toxicity” value is -3.68%. Consider `COc1ccc(C(CNC(=O)c2cccc3cccnc23)N(C)C)cc1` (configuration not stated), for which the “activity change, negative = toxicity” value is -38.7%. Turning to `COC(=O)[C@@H]1[C@H](CCc2ccccc2)NC(=O)N(Cc2ccccc2)[C@@H]1C`, the “activity change, negative = toxicity” value was 9.65%. As to `COc1ccc(C2=Nc3ccccc3N(C(=O)c3ccncc3)C2C(=O)NC(C)C)cc1` (configuration not stated), the “activity change, negative = toxicity” value was 6.76%.

On to `COc1ccc(OC)c(NC(=O)NNS(=O)(=O)c2ccc(C)cc2C)c1`, for which the “activity change, negative = toxicity” value is 10.2%. For the compound `Cc1ccc(C)c(NC(=O)CN2C(=O)C3CC=CCC3C2=O)c1` (configuration not stated), the “activity change, negative = toxicity” value was 2.15%. Consider `CC1(C(=O)Nc2cccc(OC(F)(F)F)c2)Cc2c(-c3cccc(C(N)=O)c3)ccnc2O1` (configuration not stated), for which the “activity change, negative = toxicity” value is -15.9%. The same measure for `CC1(C(=O)NCc2cccc(C(F)(F)F)c2)CCN1Cc1cc2ccccc2o1` (configuration not stated): 5.37%; for `C[C@H](CO)N1C[C@H](C)[C@@H](CN(C)S(=O)(=O)c2cn(C)cn2)Oc2ccc(NC(=O)Nc3cccc4ccccc34)cc2CC1=O`: 4.45% [at 21 µM]. `O=C(N[C@@H]1c2ccccc2CC[C@@H]1OCc1ccccc1)c1ccc(C(F)(F)F)cc1`: the “activity change, negative = toxicity” value is -0.699%. The value for `CCCn1c(NCc2ccc(N(C)C)cc2)nc2ccccc21` was 3.28%; that for `COc1ccc(CNC(=O)COC(=O)CN2C(=O)NC3(CCCC3)C2=O)cc1` was 2.48%. Consider `CCC(c1nnnn1-c1c(C)cccc1C)N1CCN(C/C=C/c2ccccc2)CC1` (configuration not stated), for which the “activity change, negative = toxicity” value is -4.93%. In the case of `O=C1CCCC(c2ccccc2)N1` (configuration not stated), the “activity change, negative = toxicity” value is 1.97%. The same measure for `Cc1ccc(NC(=O)CN2CCC(NC(=O)c3cccc(F)c3)CC2)cc1C`: 4.03%.

For the compound `COc1cc(C(=S)N2CCCCC2)ccc1OCC(=O)Nc1ccc(F)cc1`, the “activity change, negative = toxicity” value was -0.726%. The value for `COc1ccc(CCN2C(=O)CSCC2(C)C(=O)Nc2ccc3c(c2)OCCO3)cc1OC` (configuration not stated) was 2.93%. Take `CCN1CCN(C(=O)C2CC(=O)N(c3ccc(Cl)cc3)C2)CC1` (configuration not stated): the “activity change, negative = toxicity” value is 4.04%. The value for `COc1cccc(N2CC(C(=O)Nc3ccc(F)cc3)CC2=O)c1` (configuration not stated) was 3.92%. The value for `CCOc1ccc(/C=N/n2nnnc2N)cc1OCC` was 14.9%; that for `CC(C)(C)N(Cc1ccccc1)C(=O)COC(=O)C1CCN(c2ccc(C(F)(F)F)cn2)CC1` was 1.79%.

With `Cc1cc2oc3ccc(NCCCN4CCOCC4)cc3c(=O)c2cc1C`, the “activity change, negative = toxicity” value was 3.8%. Turning to `CN1CCN(C(=O)c2cc3sc4ccccc4c3s2)CC1`, the “activity change, negative = toxicity” value was 3.61%. The value for `COC(=O)CN(c1cc(Cl)ccc1OC)S(=O)(=O)c1ccc(OC)c(OC)c1` was 4.16%; that for `Cc1ccc(S(=O)(=O)N(C)C)cc1NC(=O)COC(=O)C1CCCC1` was 3.55%; that for `O=C(NC1CCCC1)c1nc(-c2c(F)cccc2F)oc1-c1ccccc1` was 4.75%. The same measure for `Cc1cccc(C)c1OCC(O)Cn1ccnc1C` (configuration not stated): 0.445%; for `Cc1cccc(C(=O)OCC(=O)NCc2ccc(Cl)cc2)c1`: 6.43%.

In the case of `CN1CCC(=O)N([C@H](COc2ccccc2)Cc2ccccc2)CC1`, the “activity change, negative = toxicity” value was -1.58%. The same measure for `O=C(Cc1cn(Cc2ccccc2)c2ccccc12)Nc1ccc(Oc2cccnc2)cc1`: 6.03%.

For `O=C(Oc1ccccc1)c1ccccc1C(=O)Oc1ccccc1`, the “activity change, negative = toxicity” value is 1.83%. Consider `COc1ccc(NC(=O)c2cc3ccccc3cc2O)cc1`, for which the “activity change, negative = toxicity” value is 5.07%. The value for `Cc1ccccc1-c1ccc(C2[C@@H]3CN(C(=O)Cc4ccncc4)C[C@H]2N3)cc1` (some centres not stated) was 3.86% [at 21 µM]. The value for `COCCNC(=O)C1(C)CCCN(C(=O)c2ccccc2)C1` (configuration not stated) was 0.534%.
